Laboratory results taken from PubChem BioAssay AID504332 (National Center for Advancing Translational Sciences (NCATS), 2011).
The whole screen tested about 350,000 compounds, of which about 31,000 (8.9%) were called active. A call without a number means that no potency is given here. Not shown: some 15% with an inconclusive outcome. Only a selection was taken, and actives are over-represented in it overall. A number with no mark means an inactive call. The call rests on the fitted dose curve; in most records, active means well fitted inhibition curve with a large enough effect; inconclusive means small, poorly fitted or top-dose-only effect; inactive means no such curve, though single readings can be large or run the other way.

Target: Histone-lysine N-methyltransferase EHMT2 (Homo sapiens) (UniProt Q96KQ7)
Sequence (Q96KQ7 913-1193 limits assumed): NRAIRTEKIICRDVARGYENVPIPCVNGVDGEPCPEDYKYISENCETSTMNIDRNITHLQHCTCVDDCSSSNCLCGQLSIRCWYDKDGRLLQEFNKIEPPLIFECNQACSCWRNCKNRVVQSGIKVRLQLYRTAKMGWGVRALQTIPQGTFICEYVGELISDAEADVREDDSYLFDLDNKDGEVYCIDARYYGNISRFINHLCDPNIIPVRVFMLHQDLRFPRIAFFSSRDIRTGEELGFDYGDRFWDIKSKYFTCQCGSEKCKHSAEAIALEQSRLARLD
Test: qHTS Assay for Inhibitors of Histone Lysine Methyltransferase G9a; further: nearly all actives have a fitted effect of over 75% in size
Details: G9a H3K9 monomethylation, AlphaScreen, 2 h; series mostly up to 59 µM
How it was run: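 G9a (20 nM) was preincubated 15 min with compound, then reacted 2 h at room temperature with 500 nM biotin-H3K9 peptide and 20 µM SAM. Monomethyl-H3K9 detected by AlphaScreen using anti-H3K9me1 antibody.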
Potency means the concentration at half of the fitted maximal effect.

Structure (SMILES) | activity, negative = inhibition | Potency
COC(=O)c1c(NC(=O)C(C)Oc2ccc(Cl)c(C)c2)sc(C)c1C (stereo not drawn) |  | inactive
COc1ccc(NC(=O)Cn2c(=O)n(CCC(C)C)c(=O)c3cccnc32)cc1Cl |  | inactive
O=C(Oc1ccc(F)cc1)N1CCOCC1 |  | inactive
CCC1(c2ccccc2)NC(=O)N(CC(=O)c2ccc3c(c2)OCO3)C1=O (stereo not drawn) | -7.32% [at 102 µM] | 
Cc1cccc(N2CCN(C(=O)Cn3ncc4c5ccccc5n(C)c4c3=O)CC2C)c1 (stereo not drawn) |  | inactive
Cc1ccc2nc(NC(=O)C3CSC4(C)CCC(=O)N34)sc2c1 (stereo not drawn) |  | 39.8 µM (active)
Fc1ccc(-c2nn(-c3ccccc3Cl)c3c2cnc2ccccc23)cc1 |  | inactive
CCOc1ccc(C(=O)NCCCN2CCCC2=O)cc1 |  | inactive
CCNC(=O)N1c2ccccc2Sc2ccccc21 | 34.9% [at 102 µM] | 
COCCNC(=O)C(c1ccc(C)o1)N(Cc1ccccc1)C(=O)Cn1nnc2ccccc21 (stereo not drawn) |  | inactive
COc1ccccc1N1CCN(CC(=O)NCCc2ccc(S(N)(=O)=O)cc2)CC1 |  | inactive
CC(=O)c1ccccc1NC(=O)C1CC(=O)N(c2ccc3c(c2)OCCO3)C1 (stereo not drawn) |  | inactive
COc1ccc(S(=O)(=O)N2CCN(c3ccc(F)cc3)CC2)cc1-c1noc(C)n1 |  | inactive
O=C1C=CC(=O)N1c1ccc(N2CCCCC2)cc1 |  | 0.562 µM (active)
CCOC(=O)c1c(NC(=O)/C=C/c2ccco2)sc(C)c1C |  | 44.7 µM (active)
CC1(NC(=O)CCS(=O)(=O)c2ccc(Cl)cc2)CCS(=O)(=O)C1 (stereo not drawn) | -5.47% [at 12.7 µM] | 
CN(C(=O)CSc1nc2ccccc2n1Cc1ccccc1C#N)c1ccccc1 |  | inactive
CCOc1ccc(C2C(C(=O)O)c3ccccc3C(=O)N2CCN2CCOCC2)cc1 (stereo not drawn) | 1.66% [at 12.7 µM] | 
O=C(O)CCCn1c(=O)c2cccn2c2ccc(F)cc21 |  | inactive
Cc1csc(Nc2ccc(Cl)cc2)[n+]1-c1ccc(Cl)cc1 |  | 20 µM (active)

Structure (SMILES) | activity, negative = inhibition | Potency
CCc1ccc(N(CC(=O)NCc2cccnc2)S(=O)(=O)c2ccccc2)cc1 | 11% [at 102 µM] | 
O=C(CN1CCN(c2ccc(Cl)cc2)CC1)c1ccccc1 |  | 8.91 µM (active)
CC(OC(=O)CNC(=O)c1cccc(F)c1)C(=O)NC1CCCCC1C (stereo not drawn) |  | inactive
NS(=O)(=O)c1cccc(NC(=O)CN2CCCc3ccccc32)c1 |  | 44.7 µM (active)
Cc1ccc(N2C(=O)S/C(=C/c3cn(C)c4ccccc34)C2=O)cc1 |  | inactive
CCOC(=O)N1CCC(N2Cc3cccc(C(=O)Nc4c(C)cccc4CC)c3C2=O)CC1 |  | inactive
O=C1CC(c2cccc(F)c2)C2=C(CCCC2=O)N1 (stereo not drawn) |  | inactive
CCC1=Nc2cc(C(=O)NCC(C)c3ccccc3)ccc2Sc2ccc(C)cc21 (stereo not drawn) |  | inactive
CCOc1ccccc1NC(=O)CSc1ncc(S(=O)(=O)c2ccc(C(C)(C)C)cc2)c(=O)[nH]1 |  | inactive
CCN1CCN(c2cc(C)c3cc(NC(=O)c4cc(Cl)ccc4OC)ccc3n2)CC1 |  | inactive
Cn1c(=O)c2c(nc(NCCNC(=O)c3ccco3)n2Cc2ccccc2F)n(C)c1=O | 41.2% [at 102 µM] | 
CCOc1ccc(CNC(=O)c2ccc(CS(=O)c3ccccc3)o2)cc1 (stereo not drawn) |  | inactive
O=C(Cc1ccc(Cl)cc1)NCC(c1cccs1)S(=O)(=O)c1ccc(Cl)cc1 (stereo not drawn) |  | inactive
COc1ccc(C2CC(=O)Nc3cc(C)c(C)cc32)c(OC)c1OC (stereo not drawn) |  | inactive
CC(=O)Nc1cccc(C(=O)OCC(=O)c2ccc3c(c2)OCO3)c1 |  | inactive
COc1ccc(Cc2nnc(SCC(=O)Nc3ccc(C)c(C)c3)o2)cc1OC |  | inactive
COc1ccc(CNC(=O)COC(=O)c2ccc(C)c(S(=O)(=O)N3CCOCC3)c2)cc1OC |  | inactive
CC(/C=N/NC(=O)c1ccncc1)=C\c1ccco1 |  | inactive
CC(C)C(C)(C#N)NC(=O)CSc1nncn1-c1ccccc1 (stereo not drawn) |  | inactive
Cc1ccc(N(C(=O)c2snc(C(N)=O)c2N)C(C(=O)NCC2CCCO2)c2c[nH]c3ccccc23)cc1 (stereo not drawn) | 3.25% [at 102 µM] | 

Structure (SMILES) | activity, negative = inhibition | Potency
COc1ccc(CCNC(=O)CCCCn2c(=O)c3ccccc3n(Cc3ccccc3C)c2=O)cc1OC |  | inactive
COCCn1nnnc1C(c1ccccc1Cl)N1CCN(c2ccccc2OC)CC1 (stereo not drawn) |  | inactive
CCOCCCn1c(SCC(=O)Nc2ccc(CC)cc2)nc2ccccc2c1=O |  | inactive
COc1ccc(Cl)cc1NC(=O)CN(C)Cc1ccc(OC)c(OC)c1 |  | 4.47 µM (active)
CCS(=O)(=O)c1nc(S(=O)(=O)c2ccc(C)cc2)c(NCc2ccc(Cl)cc2)s1 |  | inactive
CCCCn1c(N)c(N(CC(C)C)C(=O)C2CSC3(C)CCC(=O)N23)c(=O)[nH]c1=O (stereo not drawn) |  | 50.1 µM (active)
COC(=O)c1ccccc1NC(=O)Cn1c(=O)cc(C)c2c(C)nn(-c3cccc(Cl)c3C)c21 |  | inactive
CC1CCCCC1NC(=O)CSc1nnc(-c2ccncc2)n1CCCN(C)C (stereo not drawn) |  | 3.98 µM (active)
CCOC(=O)c1sc2nc(SC)nc(-c3ccccc3)c2c1N | 22.6% [at 12.7 µM] | 
COC(=O)c1ccc(C)c(NC(=O)C2CC(=O)N(C3CCCC(C)C3C)C2)c1 (stereo not drawn) |  | inactive
C/C(Cn1nnc2ccccc21)=N\OC(=O)c1cc(F)c(F)cc1Cl |  | inactive
CC(=O)N1CCc2c(sc(NC(=O)CCS(=O)(=O)c3ccccc3)c2C#N)C1 |  | inactive
Cc1ccc(C)c(Oc2c(C(F)(F)F)oc3c(CN4CCN(C)CC4)c(O)ccc3c2=O)c1 |  | inactive
O=C1/C(=C\c2cccnc2)CN(Cc2ccccc2)C/C1=C\c1cccnc1 |  | inactive
Cc1cccc(-n2c(N)c(C(=O)N3CCN(C)CC3)sc2=S)c1 |  | 8.91 µM (active)
Nc1ccc(Nc2cc(O)c3ncccc3c2)cc1 |  | 1.58 µM (active)
Cc1ccc(F)cc1NC(=O)c1ccc2c(c1)OCO2 | -5.61% [at 12.7 µM] | 
COc1ccc(C2CC(c3ccc(C)cc3)Nc3nc(N)nn32)cc1 (stereo not drawn) |  | inactive
